Experimental data from PubChem BioAssay (NCI).
Compounds without any hit were thinned out: in the full panel of roughly 83,000, 20% have a hit.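 Cells were grown in 96-well plates and exposed to the test compound at a single concentration for 48 hours; results are reported as percent growth, with values below 10 considered active.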 The source made the active and inactive calls.

Tests used:
Assay in all cases: NCI-60 one-dose screen, 48 h (100 = growth as untreated, 0 = no growth, -100 = all killed)
Conditions in all cases: 10 µM unless noted
SK-MEL-2 melanoma = tested on: SK-MEL-2 melanoma
SN12C renal = tested on: SN12C renal
UO-31 renal = tested on: UO-31 renal
TK-10 renal = tested on: TK-10 renal
ACHN renal = tested on: ACHN renal
CAKI-1 renal = tested on: CAKI-1 renal
A498 renal = tested on: A498 renal
CCRF-CEM leukemia = tested on: CCRF-CEM leukemia
MOLT-4 leukemia = tested on: MOLT-4 leukemia
SR leukemia = tested on: SR leukemia
RPMI-8226 leukemia = tested on: RPMI-8226 leukemia
OVCAR-8 ovarian = tested on: OVCAR-8 ovarian
OVCAR-5 ovarian = tested on: OVCAR-5 ovarian
OVCAR-4 ovarian = tested on: OVCAR-4 ovarian
SK-OV-3 ovarian = tested on: SK-OV-3 ovarian
IGROV1 ovarian = tested on: IGROV1 ovarian
OVCAR-3 ovarian = tested on: OVCAR-3 ovarian
HS 578T breast = tested on: HS 578T breast
NCI/ADR-RES ovarian = tested on: NCI/ADR-RES ovarian
EKVX NSCLC = tested on: EKVX NSCLC

Measured: growth

CC(C)C[C@H](NC(=O)/C=C/Cn1ccc2ccccc2c1=O)B(O)O
active: TK-10 renal 2.1% | A498 renal -3.46% | MOLT-4 leukemia 1.78% | SR leukemia 9.14% | OVCAR-3 ovarian 0.848%
inactive: SK-MEL-2 melanoma 24% | SN12C renal 54.7% | UO-31 renal 48.9% | ACHN renal 31.7% | CAKI-1 renal 45.3% | CCRF-CEM leukemia 12.2% | RPMI-8226 leukemia 11.1% | OVCAR-8 ovarian 86.8% | OVCAR-5 ovarian 47.2% | OVCAR-4 ovarian 89.3% | SK-OV-3 ovarian 69.2% | IGROV1 ovarian 77% | HS 578T breast 43.8% | NCI/ADR-RES ovarian 106%

COc1cc(-c2nc3sc4c(c3c(=O)[nH]2)CCCCCC4)cc(OC)c1OC
inactive: SK-MEL-2 melanoma 16.4% | SN12C renal 22.1% | UO-31 renal 27.8% | TK-10 renal 47.6% | ACHN renal 44.5% | CAKI-1 renal 19.9% | CCRF-CEM leukemia 14.3% | MOLT-4 leukemia 14.6% | SR leukemia 15.5% | OVCAR-8 ovarian 25.2% | OVCAR-5 ovarian 37.8% | OVCAR-4 ovarian 61.6% | SK-OV-3 ovarian 14.2% | IGROV1 ovarian 34.5%
active: A498 renal -12.3% | RPMI-8226 leukemia 7.95% | OVCAR-3 ovarian -3.03% | HS 578T breast 5.2% | NCI/ADR-RES ovarian -6.9%

COc1ccc(NC(=O)c2ccccc2-c2ccccc2)c(C(N)=O)c1
active: SR leukemia 8.17% | OVCAR-3 ovarian -22.4%
inactive: SK-MEL-2 melanoma 26.4% | SN12C renal 61.3% | UO-31 renal 40.1% | TK-10 renal 76.1% | ACHN renal 40.4% | CAKI-1 renal 41.9% | A498 renal 30.8% | CCRF-CEM leukemia 11.7% | MOLT-4 leukemia 20% | RPMI-8226 leukemia 38.2% | OVCAR-8 ovarian 58.8% | OVCAR-5 ovarian 88.3% | OVCAR-4 ovarian 49.5% | SK-OV-3 ovarian 32.3% | IGROV1 ovarian 52.1% | HS 578T breast 38.9% | NCI/ADR-RES ovarian 26.9%

CC(=O)c1ccc(NS(=O)(=O)c2ccc([N+](=O)[O-])cc2)cc1
inactive: SK-MEL-2 melanoma 95.1% | SN12C renal 99.5% | UO-31 renal 77.8% | TK-10 renal 100% | ACHN renal 93.8% | CAKI-1 renal 96.9% | A498 renal 90.5% | CCRF-CEM leukemia 93.8% | MOLT-4 leukemia 87.1% | SR leukemia 83.8% | RPMI-8226 leukemia 101% | OVCAR-8 ovarian 106% | OVCAR-5 ovarian 98.2% | OVCAR-4 ovarian 112% | SK-OV-3 ovarian 95.7% | IGROV1 ovarian 107% | OVCAR-3 ovarian 108% | HS 578T breast 115% | NCI/ADR-RES ovarian 109%

CCc1nn2c(-c3ccc(Cl)cc3C)c(-c3cc(OC)c(OC)c(OC)c3)nc2s1
inactive: SK-MEL-2 melanoma 69.6% | SN12C renal 80.2% | UO-31 renal 47.1% | TK-10 renal 77.2% | ACHN renal 76.7% | CAKI-1 renal 55.2% | A498 renal 74.5% | CCRF-CEM leukemia 85.1% | MOLT-4 leukemia 71% | SR leukemia 48.3% | RPMI-8226 leukemia 63.8% | OVCAR-8 ovarian 103% | OVCAR-5 ovarian 92.9% | OVCAR-4 ovarian 54% | SK-OV-3 ovarian 94.5% | IGROV1 ovarian 73.1% | HS 578T breast 48.5% | NCI/ADR-RES ovarian 78.3%

COc1ccc(-c2nc3sc4c(c3c(=O)[nH]2)CCCCCC4)cc1
inactive: SK-MEL-2 melanoma 39.7% | SN12C renal 59.4% | UO-31 renal 62% | TK-10 renal 60.5% | ACHN renal 65.6% | CAKI-1 renal 47.2% | A498 renal 34.6% | CCRF-CEM leukemia 30% | MOLT-4 leukemia 43.4% | SR leukemia 27.9% | RPMI-8226 leukemia 72% | OVCAR-8 ovarian 70.7% | OVCAR-5 ovarian 83.8% | OVCAR-4 ovarian 50.4% | SK-OV-3 ovarian 48% | IGROV1 ovarian 63.1% | OVCAR-3 ovarian 44.2% | HS 578T breast 58.4% | NCI/ADR-RES ovarian 51.2%

COc1ccc(NC(=O)c2ccc(-c3ccccc3)cc2)c(C(N)=O)c1
inactive: SK-MEL-2 melanoma 99.6% | SN12C renal 96.6% | UO-31 renal 79.6% | TK-10 renal 118% | ACHN renal 102% | CAKI-1 renal 103% | A498 renal 97% | CCRF-CEM leukemia 90% | MOLT-4 leukemia 84.6% | SR leukemia 72.2% | RPMI-8226 leukemia 96.3% | OVCAR-8 ovarian 108% | OVCAR-5 ovarian 112% | OVCAR-4 ovarian 115% | SK-OV-3 ovarian 98.5% | IGROV1 ovarian 102% | OVCAR-3 ovarian 96.6% | HS 578T breast 104% | NCI/ADR-RES ovarian 98.2%

c1ccc2nc(N/N=C3\CCCCC3C3CCCCC3)ccc2c1 (configuration not stated)
inactive: SK-MEL-2 melanoma 34.6% | EKVX NSCLC 33.5% | SN12C renal 59.4% | TK-10 renal 72.8% | ACHN renal 44.5% | CAKI-1 renal 43.4% | OVCAR-8 ovarian 83.6% | OVCAR-5 ovarian 58% | OVCAR-4 ovarian 51.1% | SK-OV-3 ovarian 88.6% | IGROV1 ovarian 44.4% | OVCAR-3 ovarian 33.2% | NCI/ADR-RES ovarian 57.2%
active: CCRF-CEM leukemia 7.99% | MOLT-4 leukemia 6.97% | SR leukemia -17.5% | RPMI-8226 leukemia -18.8%

Nc1ncnc2c1CN(Cc1ccccc1)CC2
inactive: SK-MEL-2 melanoma 103% | EKVX NSCLC 110% | UO-31 renal 76.2% | TK-10 renal 108% | ACHN renal 103% | CAKI-1 renal 102% | A498 renal 120% | CCRF-CEM leukemia 95.5% | MOLT-4 leukemia 102% | SR leukemia 94.6% | OVCAR-8 ovarian 106% | OVCAR-5 ovarian 114% | OVCAR-4 ovarian 102% | SK-OV-3 ovarian 103% | IGROV1 ovarian 118% | OVCAR-3 ovarian 129% | HS 578T breast 119% | NCI/ADR-RES ovarian 104%

C/C(=C\CCc1ccoc1)CC/C=C(\C)CCCNc1ccc(F)cc1
inactive: SK-MEL-2 melanoma 106% | SN12C renal 76.2% | UO-31 renal 54.6% | TK-10 renal 113% | ACHN renal 97.9% | CAKI-1 renal 88.7% | A498 renal 79.7% | CCRF-CEM leukemia 58.7% | MOLT-4 leukemia 59.6% | SR leukemia 83.4% | RPMI-8226 leukemia 53.8% | OVCAR-8 ovarian 101% | OVCAR-5 ovarian 93.5% | OVCAR-4 ovarian 75.2% | SK-OV-3 ovarian 101% | IGROV1 ovarian 91.7% | OVCAR-3 ovarian 99.9% | HS 578T breast 109% | NCI/ADR-RES ovarian 98.1%

CC1CN(CC(O)c2ccc(Br)cc2)CCO1 (configuration not stated)
inactive: SK-MEL-2 melanoma 103% | EKVX NSCLC 120% | SN12C renal 110% | TK-10 renal 110% | ACHN renal 106% | CAKI-1 renal 103% | CCRF-CEM leukemia 102% | MOLT-4 leukemia 97% | SR leukemia 92.3% | OVCAR-8 ovarian 96.2% | OVCAR-5 ovarian 103% | OVCAR-4 ovarian 116% | SK-OV-3 ovarian 112% | IGROV1 ovarian 109% | OVCAR-3 ovarian 107% | NCI/ADR-RES ovarian 108%

CCOC(=O)/C(=C/CC/C(C)=C/CC/C(C)=C/CCc1ccoc1)CC(=O)N1CCCCC1
active: SK-MEL-2 melanoma -19% | A498 renal -20.2% | MOLT-4 leukemia 0.624% | RPMI-8226 leukemia -5.3%
inactive: SN12C renal 47.2% | UO-31 renal 25.1% | TK-10 renal 63.7% | ACHN renal 55.2% | CAKI-1 renal 60.7% | CCRF-CEM leukemia 22.7% | SR leukemia 19.8% | OVCAR-8 ovarian 72.4% | OVCAR-5 ovarian 64.6% | OVCAR-4 ovarian 64.8% | SK-OV-3 ovarian 84.4% | IGROV1 ovarian 77.8% | OVCAR-3 ovarian 12.5% | HS 578T breast 74.3% | NCI/ADR-RES ovarian 50.6%

Clc1ccc2nc(CI)c(CI)nc2c1
inactive: SK-MEL-2 melanoma 82.5% | EKVX NSCLC 90.1% | SN12C renal 59.4% | TK-10 renal 88.3% | ACHN renal 87.7% | A498 renal 118% | OVCAR-8 ovarian 93% | OVCAR-5 ovarian 91% | OVCAR-4 ovarian 100% | SK-OV-3 ovarian 98.8% | OVCAR-3 ovarian 65.4% | NCI/ADR-RES ovarian 100%
active: CCRF-CEM leukemia 4.15% | MOLT-4 leukemia -27.4% | RPMI-8226 leukemia -36.6%

CCOc1cc(/C=C/C(=O)C(C(=O)/C=C/c2ccc(OC(=O)CNc3nnc(C)s3)c(OCC)c2)C(=O)CNc2nnc(C)s2)ccc1OC(=O)CNc1nnc(C)s1
inactive: SK-MEL-2 melanoma 11% | TK-10 renal 32.4% | OVCAR-4 ovarian 23.1% | SK-OV-3 ovarian 43.6% | OVCAR-3 ovarian 11.3% | HS 578T breast 10.1%
active: EKVX NSCLC -13.9% | SN12C renal -3.17% | CAKI-1 renal -6.01% | A498 renal -41.7% | RPMI-8226 leukemia -68.3% | OVCAR-8 ovarian 2.17% | OVCAR-5 ovarian -11.7% | IGROV1 ovarian -53.7% | NCI/ADR-RES ovarian 7.78%

Cc1cn(C(C=O)OC(C=O)CO)c(=O)[nH]c1=O (configuration not stated)
inactive: SK-MEL-2 melanoma 104% | SN12C renal 102% | UO-31 renal 88.6% | TK-10 renal 103% | ACHN renal 107% | CAKI-1 renal 105% | A498 renal 111% | CCRF-CEM leukemia 98.4% | MOLT-4 leukemia 104% | SR leukemia 93.9% | RPMI-8226 leukemia 107% | OVCAR-5 ovarian 111% | OVCAR-4 ovarian 96.9% | SK-OV-3 ovarian 103% | IGROV1 ovarian 102% | OVCAR-3 ovarian 109% | HS 578T breast 103% | NCI/ADR-RES ovarian 107%

Cc1[nH]c(=O)[nH]c(=O)c1CCSSCCc1c(C)[nH]c(=O)[nH]c1=O
inactive: SK-MEL-2 melanoma 102% | SN12C renal 104% | UO-31 renal 83.3% | TK-10 renal 101% | ACHN renal 104% | CAKI-1 renal 97.1% | A498 renal 107% | MOLT-4 leukemia 100% | SR leukemia 79.6% | RPMI-8226 leukemia 104% | OVCAR-8 ovarian 107% | OVCAR-5 ovarian 110% | OVCAR-4 ovarian 117% | SK-OV-3 ovarian 103% | IGROV1 ovarian 99.8% | OVCAR-3 ovarian 117% | HS 578T breast 142% | NCI/ADR-RES ovarian 104%
